# Test results taken from article PMC5869772, “Quantitative profiling of BATF family proteins/JUNB/IRF hetero-trimers using Spec-seq”.
# Target: T1, BATF;JUNB (human;human, UniProt Q16520;P17275 1-125;148-347, |)
# T1 sequence 1: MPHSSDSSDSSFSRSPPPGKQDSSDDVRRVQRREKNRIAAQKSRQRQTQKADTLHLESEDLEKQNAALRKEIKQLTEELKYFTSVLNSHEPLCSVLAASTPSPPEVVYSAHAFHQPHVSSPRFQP
# T1 sequence 2: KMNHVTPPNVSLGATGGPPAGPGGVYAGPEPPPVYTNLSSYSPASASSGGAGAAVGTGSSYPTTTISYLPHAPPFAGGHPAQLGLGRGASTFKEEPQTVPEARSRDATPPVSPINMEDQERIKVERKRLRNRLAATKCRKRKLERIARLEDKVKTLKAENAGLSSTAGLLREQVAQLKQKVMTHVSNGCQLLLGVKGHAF
# Assay: Spec-seq (EMSA and sequencing of bound and unbound bands); 100 nM BATFx-JUNB, 1 uM dsDNA library, 50 mM K acetate, 20 mM Tris-acetate, 10 mM Mg acetate, 100 ug/ml BSA, pH 7.9, 10% glycerol, 30 min on ice; native 9% PAGE at 4 C; low values mean tight binding
# Conditions: protein: recombinant;recombinant; tags: N-terminal mCherry-TEV, cleaved off;C-terminal 6His; copies: 1;1; dsDNA, one strand shown
# In short: (§1)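 The protein, at 100 nM, was incubated with 1 μM double-stranded degenerate DNA library for 30 min on ice in NEB Cutsmart buffer with 10% glycerol, then resolved by native 9% PAGE at 4 °C. Excised bound and unbound bands were PCR-barcoded and Illumina-sequenced, and each sequence's relative binding energy in kT is −ln of its bound/unbound read-count ratio.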
row,Sequence,binding signal
1,GATAGTCTCATTTTCACCCCGTGAAAGTGCGTCATTGTTCCATTACAGTATCTGT,-0.695 kT
2,GATAGTCTCATTTTCACCCCGTGAAATGAGTGATTTGTTCCATTACAGTATCTGT,0.0243 kT
3,GATAGTCTCATTTTCACCCCGTGAAATGACGTAATTGTTCCATTACAGTATCTGT,-0.759 kT

# Target: T2, BATF2 (bZIP);JUNB (human;human, UniProt Q8N1L9;P17275 1-142;148-347, |)
# T2 sequence 1: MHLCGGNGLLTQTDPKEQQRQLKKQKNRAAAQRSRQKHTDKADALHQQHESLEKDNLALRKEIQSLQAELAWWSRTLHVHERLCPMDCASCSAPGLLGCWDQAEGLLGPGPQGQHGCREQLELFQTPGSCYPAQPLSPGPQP
# T2 sequence 2: T1 sequence 2
# Assay: as above
# Conditions: protein: recombinant;recombinant; tags: N-terminal mCherry-TEV, cleaved off;C-terminal 6His; copies: 1;1; dsDNA, one strand shown
# In short: as §1
row,Sequence,binding signal
1,GATAGTCTCATTTTCACCCCGTGAAACTCAGTCATTGTTCCATTACAGTATCTGT,0.236 kT
2,GATAGTCTCATTTTCACCCCGTGAAATAACTCATTTGTTCCATTACAGTATCTGT,0.612 kT
3,GATAGTCTCATTTTCACCCCGTGAAATTACGTCATTGTTCCATTACAGTATCTGT,-1.14 kT
4,GATAGTCTCATTTTCACCCCGTGAAATGACTCGTTTGTTCCATTACAGTATCTGT,0.491 kT
5,GATAGTCTCATTTTCACCCCGTGAAATGACGTCCTTGTTCCATTACAGTATCTGT,0.602 kT
6,GATAGTCTCATTTTCACCCCGTGAAATGACCCATTTGTTCCATTACAGTATCTGT,0.823 kT
7,GATAGTCTCATTTTCACCCCGTGAAATGCCGTCATTGTTCCATTACAGTATCTGT,0.122 kT
8,GATAGTCTCATTTTCACCCCGTGAAATGACTAAATTGTTCCATTACAGTATCTGT,0.513 kT
9,GATAGTCTCATTTTCACCCCGTGAAATGACTCACTTGTTCCATTACAGTATCTGT,-0.378 kT
10,GATAGTCTCATTTTCACCCCGTGAAATGACGCAATTGTTCCATTACAGTATCTGT,-0.276 kT
11,GATAGTCTCATTTTCACCCCGTGAAATTGCGTCATTGTTCCATTACAGTATCTGT,-0.761 kT
12,GATAGTCTCATTTTCACCCCGTGAAACTGCGTCATTGTTCCATTACAGTATCTGT,-0.164 kT
13,GATAGTCTCATTTTCACCCCGTGAAATGAGTGAATTGTTCCATTACAGTATCTGT,0.83 kT
14,GATAGTCTCATTTTCACCCCGTGAAATGACTCTCTTGTTCCATTACAGTATCTGT,0.738 kT
15,GATAGTCTCATTTTCACCCCGTGAAAGCGAGTCATTGTTCCATTACAGTATCTGT,0.234 kT
16,GATAGTCTCATTTTCACCCCGTGAAAGTGTGTCATTGTTCCATTACAGTATCTGT,-0.00937 kT

row,Sequence,binding signal
1,GATAGTCTCATTTTCACCCCGTGAAATGAGTAATTTGTTCCATTACAGTATCTGT,0.147 kT
2,GATAGTCTCATTTTCACCCCGTGAAATTAAGTCATTGTTCCATTACAGTATCTGT,-0.048 kT
3,GATAGTCTCATTTTCACCCCGTGAAATGAGCCATTTGTTCCATTACAGTATCTGT,1.26 kT
4,GATAGTCTCATTTTCACCCCGTGAAATGACTGAATTGTTCCATTACAGTATCTGT,0.382 kT
5,GATAGTCTCATTTTCACCCCGTGAAATGAGTTACTTGTTCCATTACAGTATCTGT,0.967 kT
6,GATAGTCTCATTTTCACCCCGTGAAATGAGTCAGTTGTTCCATTACAGTATCTGT,-0.0533 kT
7,GATAGTCTCATTTTCACCCCGTGAAATGACGCCATTGTTCCATTACAGTATCTGT,0.257 kT
8,GATAGTCTCATTTTCACCCCGTGAAATGAGACAATTGTTCCATTACAGTATCTGT,1.52 kT
9,GATAGTCTCATTTTCACCCCGTGAAATGACGTCGTTGTTCCATTACAGTATCTGT,0.27 kT
10,GATAGTCTCATTTTCACCCCGTGAAATGACTAAGTTGTTCCATTACAGTATCTGT,0.286 kT
11,GATAGTCTCATTTTCACCCCGTGAAAAGAGTCATTTGTTCCATTACAGTATCTGT,0.416 kT
12,GATAGTCTCATTTTCACCCCGTGAAATGATTCATTTGTTCCATTACAGTATCTGT,-0.369 kT
13,GATAGTCTCATTTTCACCCCGTGAAATGACTTAATTGTTCCATTACAGTATCTGT,0.212 kT
14,GATAGTCTCATTTTCACCCCGTGAAATGACTCAGTTGTTCCATTACAGTATCTGT,-0.202 kT
15,GATAGTCTCATTTTCACCCCGTGAAAGTGCGTCATTGTTCCATTACAGTATCTGT,-0.267 kT
